# Where “and” joins values, the source holds several entries; their conditions need not be identical. Identical values can stand only once. Values without a mark were called inactive. Results filed as inconclusive are left out. Calls of active or inactive are those of the source. Calls come from the whole dose curve; as a rule, active = well fitted curve in the direction sought with a large enough effect; inconclusive = small, poorly fitted or top-dose-only effect, or another doubt; inactive = no such curve, though single readings can be large; an effect the other way counts as inactive or inconclusive.
# Key:
# [1] = target: Cytochrome P450 2C9 (Homo sapiens) (UniProt P11712); experiment: qHTS Assay for Inhibitors and Substrates of Cytochrome P450 2C9 (AID 883); note: nearly all actives have a fitted effect of over 60% in size; note: potency is the fitted concentration of half-maximal effect
# Cytochrome P450 2C9 (Homo sapiens), sequence (P11712 whole entry, looked up): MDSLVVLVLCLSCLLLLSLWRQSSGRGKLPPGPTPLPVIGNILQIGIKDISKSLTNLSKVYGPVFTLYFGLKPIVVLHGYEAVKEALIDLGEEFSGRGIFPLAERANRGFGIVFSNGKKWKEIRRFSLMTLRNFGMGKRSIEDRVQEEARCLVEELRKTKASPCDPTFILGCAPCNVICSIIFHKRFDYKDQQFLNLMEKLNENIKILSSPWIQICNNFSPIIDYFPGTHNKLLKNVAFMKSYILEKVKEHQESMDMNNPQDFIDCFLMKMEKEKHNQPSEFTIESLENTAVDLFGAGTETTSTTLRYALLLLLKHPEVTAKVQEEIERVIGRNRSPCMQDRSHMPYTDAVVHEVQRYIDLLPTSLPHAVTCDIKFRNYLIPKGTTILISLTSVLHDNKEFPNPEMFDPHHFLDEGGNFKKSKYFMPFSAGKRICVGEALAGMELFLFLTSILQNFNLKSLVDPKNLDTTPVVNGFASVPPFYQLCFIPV
# Procedure, shortened: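 Turnover of Luciferin-H (100uM, KM) by 10nM human CYP2C9 was measured over 60 min at 37C with NADPH regeneration; inhibitors and some substrates reduce luminescence. Data normalized to sulphaphenazole 57uM.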
# [2] = target: Cytochrome P450 3A4 (Homo sapiens) (UniProt P08684); experiment: qHTS Assay for Inhibitors and Substrates of Cytochrome P450 3A4 (AID 884); note: potency is the fitted concentration of half-maximal effect; nearly all actives have a fitted effect of over 50% in size
# Cytochrome P450 3A4 (Homo sapiens), sequence (P08684 whole entry, looked up): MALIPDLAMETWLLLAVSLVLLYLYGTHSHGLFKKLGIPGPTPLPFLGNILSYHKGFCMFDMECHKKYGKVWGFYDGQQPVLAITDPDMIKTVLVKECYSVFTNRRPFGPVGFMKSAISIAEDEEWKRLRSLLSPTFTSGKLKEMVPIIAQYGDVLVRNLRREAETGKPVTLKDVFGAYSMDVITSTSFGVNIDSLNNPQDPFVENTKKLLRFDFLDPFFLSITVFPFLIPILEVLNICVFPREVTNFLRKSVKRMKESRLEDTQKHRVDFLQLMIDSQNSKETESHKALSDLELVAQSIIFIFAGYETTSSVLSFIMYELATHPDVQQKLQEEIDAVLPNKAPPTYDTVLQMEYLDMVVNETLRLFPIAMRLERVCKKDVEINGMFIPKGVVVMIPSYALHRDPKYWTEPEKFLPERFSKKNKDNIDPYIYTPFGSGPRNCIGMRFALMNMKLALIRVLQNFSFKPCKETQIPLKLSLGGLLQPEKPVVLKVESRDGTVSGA
# Procedure, shortened: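 20 nM human CYP3A4 with 25 uM Luciferin-PPXE (at KM) in 200 mM KPO4, preincubated 10 min with compound; NADPH regeneration started a 60 min RT reaction. Luciferin detected by luminescence, normalized to 57 uM ketoconazole as full inhibition.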
# [3] = target: Cytochrome P450 3A4 (Homo sapiens) (UniProt P08684); experiment: qHTS Assay for Activators of Cytochrome P450 3A4 (AID 885); note: nearly all actives have a fitted effect of over 65% in size
# Procedure, shortened: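 Quantitative HTS format: compounds preincubated with 20nM human CYP3A4 and Luciferin-PPXE substrate at KM, reaction started by NADPH regeneration, stopped after 60 min, luciferase luminescence read 20 min later.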
# [4] = target: Cytochrome P450 2D6 (Homo sapiens) (UniProt P10635); experiment: qHTS Assay for Inhibitors and Substrates of Cytochrome P450 2D6 (AID 891); note: nearly all actives have a fitted effect of over 60% in size; note: potency is the fitted concentration of half-maximal effect
# Cytochrome P450 2D6 (Homo sapiens), sequence (P10635 whole entry, looked up): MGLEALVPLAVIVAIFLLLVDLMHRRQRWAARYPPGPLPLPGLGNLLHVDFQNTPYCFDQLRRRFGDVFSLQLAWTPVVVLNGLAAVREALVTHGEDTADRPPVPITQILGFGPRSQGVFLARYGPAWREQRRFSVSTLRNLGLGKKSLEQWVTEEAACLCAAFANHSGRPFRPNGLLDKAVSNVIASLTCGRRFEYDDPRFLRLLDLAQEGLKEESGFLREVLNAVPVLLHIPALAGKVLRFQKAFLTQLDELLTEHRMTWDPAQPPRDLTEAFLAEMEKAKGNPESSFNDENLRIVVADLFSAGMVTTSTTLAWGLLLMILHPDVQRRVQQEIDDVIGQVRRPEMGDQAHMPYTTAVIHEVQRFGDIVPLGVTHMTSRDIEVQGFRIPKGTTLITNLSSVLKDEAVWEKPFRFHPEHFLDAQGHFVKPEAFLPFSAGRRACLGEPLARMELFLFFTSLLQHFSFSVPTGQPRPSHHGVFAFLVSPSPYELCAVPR
# Procedure, shortened: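 Human CYP2D6 (5 nM) with 30 uM Luciferin-ME EGE (at Km) in 100 mM KPO4, compound preincubated 10 min, then NADPH regeneration system for 60 min at room temperature. Luciferin read by luminescence; normalized to 1.43 uM quinidine.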
# [5] = target: Cytochrome P450 2C19 (Homo sapiens) (UniProt P33261); experiment: qHTS Assay for Inhibitors and Substrates of Cytochrome P450 2C19 (AID 899); note: nearly all actives have a fitted effect of over 60% in size; note: potency is the fitted concentration of half-maximal effect
# Cytochrome P450 2C19 (Homo sapiens), sequence (P33261 whole entry, looked up): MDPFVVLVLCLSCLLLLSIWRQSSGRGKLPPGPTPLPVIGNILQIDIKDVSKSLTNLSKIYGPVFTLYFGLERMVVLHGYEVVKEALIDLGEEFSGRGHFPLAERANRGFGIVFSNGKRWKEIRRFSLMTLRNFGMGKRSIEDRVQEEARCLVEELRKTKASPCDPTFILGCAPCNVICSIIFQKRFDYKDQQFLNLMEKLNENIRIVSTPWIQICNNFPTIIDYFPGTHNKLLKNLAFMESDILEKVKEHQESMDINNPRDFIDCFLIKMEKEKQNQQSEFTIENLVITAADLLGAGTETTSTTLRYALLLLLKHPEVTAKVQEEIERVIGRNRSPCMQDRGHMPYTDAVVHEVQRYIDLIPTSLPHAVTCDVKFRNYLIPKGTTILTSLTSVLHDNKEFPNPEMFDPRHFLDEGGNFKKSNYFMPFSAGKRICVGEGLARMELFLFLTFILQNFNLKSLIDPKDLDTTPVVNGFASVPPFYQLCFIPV
# Procedure, shortened: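 Reactions contain 5nM enzyme, 10uM Luciferin-H EGE (KM) and 50mM KPO4; compound preincubates 10 min at 37C, NADPH regeneration starts turnover for 60 min. Luminescence after detection reagent gives activity.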
Structure (SMILES),Potency [1],Potency [2],"activity change, positive = activation [3]",Potency [4],Potency [5]
Cc1cc(C)cc(C#CC2C=CC(Oc3ccc(C4CCCC4)cc3)C(CO)O2)c1 (stereo unspecified),inactive,3.98 µM (active),-81.6% [at 11.4 µM],inactive,inactive
CC(C)(C)c1ccc(OC2C=CC(C#Cc3ccccc3)OC2CO)cc1 (stereo unspecified),inactive,3.16 µM (active),-73.2% [at 11.4 µM],inactive,inactive
CCCCC#CC1C=CC(Oc2ccc(OC)cc2)C(CO)O1 (stereo unspecified),inactive,3.16 µM (active),-94.2% [at 11.4 µM],inactive,–
CC(=O)OCC1OC(C#Cc2ccccc2Cl)C=CC1OC(C)=O (stereo unspecified),inactive,3.98 µM (active),-76.5% [at 11.4 µM],inactive,–
CC1(C)OC(C(O)(c2ccccc2)c2ccccc2)C(C(O)(c2ccccc2)c2ccccc2)O1 (stereo unspecified),inactive,2.51 µM (active),-63.1% [at 11.4 µM],inactive,inactive
Cc1cc2c(nc1C)CCCN2C[C@H](O)CN1CCCc2nc(-c3ccc(Br)cc3)ccc21,2.51 µM (active),3.98 µM (active),-65% [at 11.4 µM] and -47.8% [at 11.4 µM],3.16 µM (active),–
COc1ccc(OCC2Cc3c(-c4ccccc4)nc4c(c3CO2)CN(CCOc2ccccc2)CC4)cc1 (stereo unspecified),inactive,3.98 µM (active),-83.6% [at 11.4 µM],inactive,inactive
CC(=O)c1ccc(C2C=CC(Oc3ccc(F)cc3C)C(CO)O2)cc1 (stereo unspecified),inactive,3.16 µM (active),-76.9% [at 11.4 µM],inactive,–
COC(=O)NC(/C(C(=O)OC)=C(\C)NCc1ccccc1)c1ccc(F)cc1 (stereo unspecified),2.51 µM (active),3.16 µM (active),-71.8% [at 11.4 µM],1 µM (active),251 nM (active)
C/C(CCN1CCCCc2nc(C)c(C)cc21)=N\O[C@@H](C)c1cc(-c2c(C)cc(C)cc2C)no1,2.51 µM (active),3.98 µM (active),-65.9% [at 11.4 µM],–,–
CC(=O)c1ccc(OC2C=CC(C#Cc3ccc(Br)cc3)OC2CO)cc1 (stereo unspecified),inactive,3.16 µM (active),-77.6% [at 11.4 µM],inactive,–
CC(=O)OCC1OC(C#CCCCc2ccccc2)C=CC1OC(C)=O (stereo unspecified),inactive,3.98 µM (active),-71.4% [at 11.4 µM] and -59.5% [at 11.4 µM],3.98 µM (active) and 3.16 µM (active),–
CCOC(=O)OCC1OC(C#Cc2ccccc2)C=CC1Oc1cccc(N(C)C)c1 (stereo unspecified),2.51 µM (active),3.98 µM (active),-91.5% [at 11.4 µM],–,–
C=CCC1C=CC(Oc2ccc(OC)cc2)C(CO)O1 (stereo unspecified),inactive,3.98 µM (active),-64.8% [at 11.4 µM],inactive,inactive
COc1ccc(O[C@H]2C=C[C@@H](c3ccccc3)O[C@H]2CO/N=C2/c3cc(OC)ccc3O[C@@H](c3cccc(OC)c3)[C@H]2O)cc1,3.16 µM (active),3.16 µM (active),-100% [at 11.4 µM],–,501 nM (active)
CCCCOC(OCCCC)[C@H](O)CSc1ccc2ccccc2c1,2 µM (active),5.01 µM (active),-60.8% [at 11.4 µM],–,3160 nM (active)
C/C(CCC(=O)OC[C@@H]1O[C@H](C#Cc2ccccc2)C=C[C@@H]1Oc1ccc(C)cc1)=N/O[C@@H](C)c1cn([C@H](CO)Cc2ccccc2)nn1,3.16 µM (active),3.98 µM (active) and 3.16 µM (active),-114% [at 11.4 µM] and -117% [at 11.4 µM],–,3980 nM (active)
C=CCOC(=O)C(C(C)=O)C(NC(=O)OC)c1cccc(C(F)(F)F)c1 (stereo unspecified),inactive,1.58 µM (active),-104% [at 11.4 µM],inactive,100 nM (active)
COc1ccc(O[C@H]2C=C[C@@H](c3ccccc3)O[C@H]2COC(=O)CC/C(C)=N\OC[C@@H](O)[C@H]2O[C@H]3OC(C)(C)O[C@H]3[C@@H]2O)cc1,1.58 µM (active),3.98 µM (active),-92.2% [at 11.4 µM],–,5 nM (active)
COC(=O)N(/C=C/c1ccc(OC)cc1)CCc1ccc(OC)c(OC)c1,3.16 µM (active),3.98 µM (active),-93.3% [at 11.4 µM],inactive,3980 nM (active)
C=CCOC(=O)C(C(C)=O)C(NC(=O)OC)c1ccccc1 (stereo unspecified),inactive,3.98 µM (active),-86.9% [at 11.4 µM],inactive,631 nM (active)
